In all, about 48,000 compounds went through this assay and about 13,000 (27%) showed an effect of 50% or more. This is one part of the list.
test system: Wolbachia pipientis; test: Anti-Wolbachia Cell-Based Screen; format: functional; set-up: scale not given: in the data most compounds retested in dose-response had high values; conditions: 5 µM

Compound	Percent Effect [%]
Cc1cnc(N2CCc3c(c(COc4cncnc4)nn3C)C2)nc1	94.36
CN(c1ccncn1)C1CC2(CCN(C(=O)c3cccn3C)C2)C1 (centres undefined)	100.1
O=C1CC2(CCCCN2C(=O)c2ccccc2)CN1CC1CC1 (centres undefined)	79.38
O=C(C1CCOC1)N1CCN(Cc2cccnc2)c2ncccc2C1 (centres undefined)	79.91
Cc1cccc(NS(=O)(=O)c2cc(C(=O)O)oc2C)c1Cl	-7.287
COc1ccc(C(C)C)cc1C1CC(=O)NCc2nc(N(C)C)sc21 (centres undefined)	-38.77
CN(CCC(F)(F)F)C(=O)[C@H]1CSCN1C(=O)OC(C)(C)C	-7.919
COc1ccc([C@@H]2CN(C(=O)Cc3cccs3)C[C@H]2NC(C)=O)cc1	1.079
CCOCCn1c(=O)n(CCC(C)C)c2ncc(C(=O)O)cc21	-3.937
Cc1nc2c(c(N[C@H](C(N)=O)C(C)C)n1)Cc1ccccc1OC2	105
CCCC(=O)N1CCN(c2cc(-n3cnc(C)c3C)nc(C)n2)CC1	-4.899
CC(C)(CNc1cn[nH]c(=O)c1Cl)c1ccc2c(c1)OCO2	11.94
Cc1csc2c(=O)n3c(nc12)CCN(C(=O)c1ccccn1)CC3	118.3
Cc1ccc(NC(=O)c2ccc(=O)n(CC(=O)NC3CCCC3)n2)cc1	106.4
CCN1C[C@H]2CCN(C(=O)c3cc[nH]n3)CC[C@H]2S1(=O)=O	7.026
CSC(C)(C)CNC(=O)Nc1cccc(-c2nccn2C)c1	-14.94
CCN(CC)c1ncccc1CNC(=O)c1cnn(CC)c1	-6.3
CCN(C)CC1CCN(c2ncc(Br)cn2)C1 (centres undefined)	-2.721
Cc1nc2c(N3CCC(O)(Cn4ccnc4)CC3)ncnc2o1	2.472
COCCN1CCO[C@@H]2CN(C(=O)COc3ccc(C)cc3)C[C@@H]2C1.O=C(O)C(F)(F)F	-10.88
COc1cccc(S(=O)(=O)N2CCCc3c(OC)nn(C)c3C2)c1	-0.459
COc1ccc(CN2CCC3(CCN(c4cccnc4)C3=O)C2)cc1.O=C(O)C(F)(F)F.O=C(O)C(F)(F)F (centres undefined)	-2.008
CSCCC(=O)N1CC[C@@H](N2CCN(c3ccccc3F)CC2)[C@H](O)C1	-0.8189
CNC(=O)[C@@H]1C[C@@H](NC(=O)CCCc2cccs2)CN1C1CCOCC1	-14.74
